# D2 PAM-1 = human D2 receptor positive allosteric modulation; P14416; DiscoveRx D2 beta-arrestin cells, luminescence, 90 min; 100% = 57 uM dopamine signal; potentiation, % (concentration not given with the values); 360,000 tested, 0.23% active; in the data active means potentiation above about 50%
# Target sequence (P14416 whole entry, looked up): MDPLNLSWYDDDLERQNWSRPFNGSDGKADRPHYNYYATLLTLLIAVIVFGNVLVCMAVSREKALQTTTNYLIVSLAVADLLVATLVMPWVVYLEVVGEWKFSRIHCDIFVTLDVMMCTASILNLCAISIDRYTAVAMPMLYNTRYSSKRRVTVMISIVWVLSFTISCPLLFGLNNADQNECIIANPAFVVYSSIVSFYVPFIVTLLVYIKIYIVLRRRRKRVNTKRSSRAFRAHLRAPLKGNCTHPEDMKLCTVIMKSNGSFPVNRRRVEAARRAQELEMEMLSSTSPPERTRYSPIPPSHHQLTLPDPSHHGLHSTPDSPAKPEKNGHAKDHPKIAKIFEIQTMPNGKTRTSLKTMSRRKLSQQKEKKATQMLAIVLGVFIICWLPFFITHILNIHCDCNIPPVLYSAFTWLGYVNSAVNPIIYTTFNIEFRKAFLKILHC
#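 PathHunter D2 cells, attached overnight at 37 deg C, received compound in DMSO plus dopamine at EC20 (50 nM final) for 90 min at 37 deg C. Beta-arrestin recruitment was read as luminescence after 1 h with detection reagent at ambient temperature.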
# D2 ag-1 = human D2 receptor agonism in beta-arrestin assay; DiscoveRx PathHunter D2 beta-arrestin, luminescence, 90 min; 100% = 57 uM dopamine signal; activation, % (test concentration not listed); P14416; AID 624465; 360,000 tested, 0.084% active; in the data active means activation above about 40%
#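 Agonist mode: compounds alone added to overnight-plated D2 PathHunter cells for 90 min at 37 C, with 57 uM final dopamine (EC100) defining full response. Beta-arrestin recruitment detected by chemiluminescent reagent, read after 1 h at ambient temperature.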
# D2 PAM-2 = positively modulates the human D2 dopamine receptor allosterically | P14416 | HEK293 T-REx D2, calcium flux, EC20 dopamine potentiation | potentiation, % at 10 µM | 340,000 tested, 0.34% active;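 active means potentiation over 3 SD above the plate norm, cut at about 30% in these data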; further: 0% is about no effect
#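 Tetracycline-induced HEK293 T-REx cells force-coupled to calcium signalling expressed D2; compounds were pin-added after a 10 s baseline, read kinetically 180 s, then an EC20 dopamine challenge followed with a further 180 s calcium read.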
# D2 ag-2 = agonists of human D2 dopamine receptor | P14416 | HEK293 T-REx D2 cells, calcium flux agonist mode | activation, % at 2 µM | 340,000 tested, 0.53% active | AID 485358;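 active means activation over 3 SD above normal in the single-dose calcium agonist read, cut at about 30% in these data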; further: 0% is about no effect
#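 Calcium-flux readout, 1 cycle/sec over 180 s following compound pin transfer, in inducible HEK293 Trex D2 cells (force-coupled); dopamine controls included. Positive calcium responses during this window marked compounds as potential agonists.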
# D2 antag = antagonizes the human D2 dopamine receptor | P14416 | HEK293 TREx D2 cells, calcium flux, dopamine EC80 | inhibition, % at 10 µM | 340,000 tested, 2% active | AID 485344; in the data active means inhibition above about 30%; inactive means below that, where a call was filed; further: 0% is about no effect
#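 Overnight-induced (tetracycline, 30 C) HEK293 T-REx cells carrying force-coupled D2 receive a no-wash calcium dye, then compound, then EC80 dopamine at 180 s; signals are read kinetically throughout.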
# The depositor's hits bear a star; ? = inconclusive; · = no result shown. Rows were chosen to be rich in hits. Some 2.4% of all compounds tested hit in one or more screens of this group.
SMILES,D2 PAM-1,D2 ag-1,D2 PAM-2,D2 ag-2,D2 antag
CCOC(=O)C1CCN(C/C=C/c2ccccc2[N+](=O)[O-])CC1,-13,1,-12,-1,48*
COc1cc(CC(NC(C)=O)C(=O)NC2CCN(C(=O)C3CC3)CC2)cc(OC)c1 (stereo unspecified),-11,-5,7,0,33*
COc1ccc(-c2cc(OC(=O)c3cccc(Cl)c3)c3c(C)oc(C)c3c(=O)c2)cc1,·,·,7,3,·
Cc1cc(=O)n2[nH]c(C)c(-c3ccccc3)c2n1,-36,-4,-16,3,6
CC(C)C(=O)N1CCC1(C)C(=O)Nc1nc2ccccc2[nH]1 (stereo unspecified),1,-3,·,·,·
O=[N+]([O-])c1ccc(/C=N/NC(=S)Nc2ccc(Cl)cc2Cl)s1,-10,-3,-7,2,45*
CC(OC(=O)[C@H](C)N=C1NS(=O)(=O)c2ccccc21)C(=O)Nc1ccc(F)c(F)c1F (stereo partly specified),-12,-1,·,·,·
On1c(-c2ccccc2Cl)nc2ccccc21,0,-4,11,3,8
O=C(CCN1C(=O)c2ccccc2S1(=O)=O)N1CCN(c2ccccc2)CC1,-28,4,-6,0,11
O=C(Nc1cccc(S(=O)(=O)NC2=NCCCCC2)c1)c1cc(-c2ccncc2)nc2ccccc12,98*,-3,6,2,-4
O=C(NCCc1ccccc1)C(=O)NCC1OCCN1S(=O)(=O)c1ccc(Br)cc1 (stereo unspecified),-4,11,-2,0,31*
Cc1c(C(=O)Nc2ccccc2)sc2nc(-c3cc4cc(Cl)ccc4oc3=O)[nH]c(=O)c12,·,·,-5,0,·
O=C(c1cccnc1)N1CCN(Cc2ccc3c(c2)OCO3)CC1,-19,-2,-4,0,-7
Clc1ccc(OCCCCN2CCc3ccccc3C2)cc1,-8,-4,-37,0,91*
O=C(NC1CCCC1)C(c1ccncc1)N(Cc1cccs1)C(=O)c1csnn1 (stereo unspecified),-12,-2,3,-1,36*
CC(=O)c1ccc2c(c1)N(CCCN1CCC(CCO)CC1)c1ccccc1S2,-39,-9,-15,-1,74*
CN1C(C(=O)NC(C)(C)C)=CC(c2ccc3c(c2)OCO3)=NS1(=O)=O,·,·,4,·,·
Cc1ccc(NC(=O)N2CCCc3ccccc32)cc1C,-14,-12,-11,-1,0
CC(C)Cn1c(SCc2nc3ccccc3c(=O)[nH]2)nc2ccccc2c1=O,4,-3,36*,0,-5
N#Cc1ccc(C(=O)CN2CCN(c3ccccc3)CC2)cc1,-14,-2,-23,35*,16
CCCNS(=O)(=O)c1cc(-c2nnc3c4ccccc4c(C)nn23)ccc1OC,·,·,·,0,·
C[C@@H]1CN([C@@H](C)CO)C(=O)CCCn2nncc2CO[C@@H]1CN(C)C(=O)Nc1ccnc(N2CCOCC2)c1,2,-10,·,·,·
CCOC(=O)Cn1nc(-c2ccccc2)c2ccccc2c1=O,-11,-1,-4,-1,-3
COc1ccc(-n2ncc3c(NCc4ccco4)ncnc32)cc1,-1,1,18,-1,-4
COc1ccc(F)c(CN2CCN(CCc3ccccc3)C(CCO)C2)c1 (stereo unspecified),-12,2,-5,1,-10
SMILES,D2 PAM-1,D2 ag-1,D2 PAM-2,D2 ag-2,D2 antag
CC(C)(C)c1ccc(C(=O)NC(Cc2c[nH]c3ccccc23)C(=O)OCC(=O)c2ccc(Br)cc2)cc1 (stereo unspecified),·,·,-7,0,·
CCC1CCCCN1C(=O)CSc1nc2c(cnn2-c2ccc(C)cc2)c(=O)[nH]1 (stereo unspecified),-9,-4,-7,-1,33*
CCOc1ccc(/C(O)=C2\C(=O)C(=O)N(CCN(C)C)C2c2cccc(OC)c2OC)cc1Cl (stereo unspecified),-35,-2,-4,1,-6
COCC(=O)Nc1ccc(OC)c(Cl)c1,-7,-3,2,0,37*
COc1cccc(-c2ccc(-c3noc(-c4ccccc4F)n3)c(OC)n2)c1,-13,-3,-22,1,40*
COC(=O)C1C(c2ccccc2)C(C(=O)N2CCN(C)CC2)C1c1ccccc1 (stereo unspecified),8,-3,1,0,33*
c1ccc(CN2CCN(c3nc4ccccc4n4cnnc34)CC2)cc1,-5,-5,-32,1,68*
COc1ccc(/C(N)=N/OC(=O)c2cccc([N+](=O)[O-])c2C)cc1OC,93*,?,11,1,8
CCN(CC)Cc1cc(Oc2ccc(O)c(CN(CC)CC)c2)ccc1O,-11,-8,·,·,·
O=C(OCCN1C(=O)c2cccc3c(N4CCOCC4)ccc(c23)C1=O)c1cc(Cl)cc(Cl)c1,·,·,-2,48*,3
O=C(Cn1cc(S(=O)(=O)Cc2cccc(Cl)c2)c2ccccc21)Nc1ccccc1C(F)(F)F,·,·,3,0,·
Cc1ccc(-c2nc3c(C)cc(Br)cn3c2Cc2ccsc2)cc1,4,-6,·,·,·
COc1ccc(C(=O)NC2CC3CCCC(C2)N3Cc2ccccc2)cc1 (stereo unspecified),-11,2,-22,0,82*
Cc1ccc2c(c1)c(=O)c(Br)c(C)n2Cc1ccccc1,-18,-5,-5,0,56*
Cn1nnc2cc(C(=O)Nc3ccccc3)ccc21,-2,-3,11,1,13
O=C(Nc1ccc(Cl)cc1C(=O)c1ccccn1)c1ccccc1,-8,-5,·,·,·
CCn1cc(C(=O)N2CCN(c3ccccc3)CC2)c(=O)c2cc(S(=O)(=O)N3CCCC3)ccc21,·,·,-1,0,·
CC(=O)Nc1cccc(NC(=O)Nc2cccc3ccccc23)c1,-9,2,-12,0,46*
COC(=O)c1c(SCC(=O)Nc2cccc(C(F)(F)F)c2)[nH]c2ccccc2c1=O,·,·,·,-1,·
CCc1nc2ccc(C(=O)Nc3cc(-c4ccccc4)ccc3OC)cn2c1N(C=O)CCC(C)C,-2,134*,·,·,·
Cc1csc(SCC(=O)Nc2ccccc2C)n1,-23,-4,17,0,7
OC(c1ccc(F)cc1)c1ncc(-c2ccc3ccccc3c2)[nH]1 (stereo unspecified),-20,-1,·,·,·
Clc1ccc(OCCCCCN2CCCC2)c(Br)c1,-25,1,-44,3,-7
CN(CC(=O)Nc1cccc(F)c1)C(=O)c1ccc2c(c1)S(=O)(=O)N=C1CCCCCN12,-12,-5,32*,1,-1
Cc1[nH]c2ccc(F)cc2c1CCN(Cc1cccnc1)C(=S)Nc1ccccc1,-9,-5,-8,0,11
N#CC1=C(N)C2=C(N3CCCCC3)CCCC2C1(C#N)C#N (stereo unspecified),4,3,17,1,-15
NC(=O)c1nsc(C(=O)N(CC(=O)NCc2ccco2)c2ccccc2F)c1N,-4,-3,33*,0,8
CC1Oc2ccccc2N(CC(=O)NCc2ccccc2)C1=O (stereo unspecified),-9,-5,1,-1,-16
CCOC(=O)Cn1c(=O)n(CC2CCCO2)c2nc(-c3ccccc3OC)nc(C(N)=O)c21 (stereo unspecified),·,·,-3,·,·
CCOc1ccc(NC(=O)CN(C)C(=O)c2n[nH]c(=O)c3ccccc23)cc1OCC,-11,-5,-7,1,7
